# Assay outcomes deposited in PubChem BioAssay by National Center for Advancing Translational Sciences (NCATS).
# TRHR enhancer-1 = allosteric enhancers of human TRH receptor; P34981; TRHR cells, fluo-8 calcium fluorescence, EC20 TRH enhancement; enhancement, % at 2 µM; 360,000 compounds, 0.66% hits; AID 493056; in the data active means enhancement above about 30%; further: 0% is about no effect
#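 Enhancer read-out: after compound pinning and an initial kinetic agonist-mode read, an EC20 of TRH (10 nM final) was injected and fluo-8 calcium signal (Ex 480/Em 530) followed at 1 s/cycle for 100 cycles in TRHR-expressing cells.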
# D1 ag = human D1 receptor agonism; activation, % at 2 µM; 360,000 compounds, 1% hits; P21728; HEK293 T-REx D1 cells, calcium flux, agonist mode; in the data active means activation above about 30%; further: 0% is about no effect
# Target sequence (P21728 whole entry, looked up): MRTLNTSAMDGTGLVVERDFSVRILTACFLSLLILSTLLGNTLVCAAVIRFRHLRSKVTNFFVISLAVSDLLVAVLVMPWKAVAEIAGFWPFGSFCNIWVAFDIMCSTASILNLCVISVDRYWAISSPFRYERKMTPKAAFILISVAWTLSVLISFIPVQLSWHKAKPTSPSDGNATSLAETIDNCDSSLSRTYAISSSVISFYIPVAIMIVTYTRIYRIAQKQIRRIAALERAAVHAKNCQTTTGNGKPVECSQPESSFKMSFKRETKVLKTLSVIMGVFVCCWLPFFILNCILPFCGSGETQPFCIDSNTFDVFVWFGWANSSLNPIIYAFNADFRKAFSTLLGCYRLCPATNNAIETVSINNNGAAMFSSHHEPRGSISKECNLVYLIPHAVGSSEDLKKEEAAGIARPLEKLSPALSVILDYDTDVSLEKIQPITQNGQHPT
#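 Agonism was scored from calcium flux recorded over 180 s (1 read/s) after pintool compound addition, following a 10-cycle baseline. Cells were inducible force-coupled HEK293 TREx D1, plated overnight at 30 C and loaded with no-wash calcium dye.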
# D1 potentiator = enhances dopamine response at the human D1 receptor. P21728. HEK293 TREx D1 cells, calcium flux, dopamine EC20 potentiation. potentiation, % at 10 µM. 360,000 compounds, 0.036% hits. AID 504651; in the data active means potentiation above about 30%; further: 0% is about no effect
# D1 antagonist = antagonists of human D1 dopamine receptor | AID 504652 | P21728 | HEK293 TREx D1 cells, calcium flux, dopamine EC80; active compounds read low | 360,000 compounds, 3.2% hits | activity change, negative = inhibition, % at 10 µM; in the data active means activity change below about -30%; further: on the % scale 0 is the no-effect control and ±100 the full control effect
#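 Allosteric or orthosteric antagonism assessed as attenuation of the calcium response to EC80 dopamine, added 180 s after compound, in induced HEK293 Trex D1 cells loaded with no-wash calcium dye.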
# TRHR agonist-1 = agonists of human TRH receptor | P34981 | TRHR cells, calcium flux fluo-8, FDSS agonist mode | activation, % at 2 µM | 360,000 compounds, 0.18% hits | AID 493084; in the data active means activation above about 30%; further: 0% is about no effect
#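 In this calcium-flux screen, cells bearing human TRHR are dye-loaded with fluo-8, baselined for 10 cycles, then exposed to library compounds; positive kinetic calcium responses during the agonist phase mark hits, with TRH as control.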
# TRHR enhancer-2 = confirmation of human TRH receptor allosteric enhancers; shares compounds with TRHR enhancer-1; TRH receptor cell assay, enhancer confirmation qHTS; activity change, negative = inhibition, % at 46.1 µM; 970 tested, under 10 active; AID 493076;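 further: compound effect scored on response to added TRH at EC20 of 10 nM; 0% is about no effect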
# TRHR agonist-2 = confirmation of human TRH receptor agonists; shares compounds with TRHR enhancer-1; TRHR-expressing cells, agonist activation read-out; Potency, µM (titrated, usually from 46.1 µM), for the others: at the highest dose activation, actives largely listed as activators; 970 compounds, 8% hits; further: potency means the concentration at half of the fitted maximal effect; 0% is about no effect; nearly all actives have a fitted effect of over 75% in size
# * = called active by the depositor; ? = inconclusive; · = not tested or not shown. Compounds with a hit are over-represented: about 4.6% of the library has one in this group of screens. Unless noted, the call rests on the fitted dose curve; in most records, active means well fitted curve in the direction sought with a large enough effect; inconclusive means small, poorly fitted or top-dose-only effect, or another doubt; inactive means no such curve, though single readings can be large; an effect the other way counts as inactive or inconclusive.
SMILES,TRHR enhancer-1,D1 ag,D1 potentiator,D1 antagonist,TRHR agonist-1,TRHR enhancer-2,TRHR agonist-2
Cc1cc(Br)c(OCC(=O)NN)c2c1CCC2,-8,0,3,8,-1,·,·
CCc1noc(C)c1C(=O)Nc1nc2c(C)cccc2s1,56*,3,-1,-19,0,-2,-1%
O=C1CC(Nc2ccc(N3CCOCC3)cc2)C(=O)N1c1cccc(C(F)(F)F)c1 (stereo unspecified),46*,10,-8,-9,-1,0,-1%
CCOc1ccc(N2CC(NC(=O)c3ccco3)CC2=O)cc1 (stereo unspecified),3,1,1,·,0,·,·
O=C(O)C1=C[C@@H](c2csc3ccccc23)C[C@@H](OCCCCO)O1,49*,0,0,-23,0,0,3%
Cc1ccc(C(=O)NCc2nnnn2-c2ccc(C)c(C)c2)cc1,4,-1,-2,-7,-1,·,·
CC(C)(C)c1ccc(C(=O)Nc2onc3c2CCCC3)cc1,-3,-2,-1,-6,0,·,·
COc1cccc(-c2cc(C(=O)Nc3ccc(OC)c(OC)c3)no2)c1,2,3,4,8,27,1,2%
O=S(=O)(NC1CCCCC1N1CCN(c2ccccc2F)CC1)c1ccc(Cl)cc1 (stereo unspecified),-9,6,-4,-9,33*,-10,?
c1cnc(N2CCN(c3ncc4c(n3)CCNC4)CC2)nc1,-3,8,-1,21,-1,·,·
COc1cccc(N2C(=O)CC(Nc3ccc(N4CCOCC4)cc3)C2=O)c1 (stereo unspecified),-6,1,-6,-17,0,·,·
Nc1nnc(-c2cc3c(ccc4ccccc43)oc2=O)s1,-1,49*,12,-9,41*,7,?
COc1ccc(N2C(=O)c3cccc4c(N(C)CCO)ccc(c34)C2=O)cc1,-10,49*,-3,-3,35*,-5,21µM*
CCOc1ccccc1NC(=O)C1CC(=O)n2ncnc2N1 (stereo unspecified),48*,3,0,5,0,0,0%
CCCCCn1ncc2c3sc(C)cc3n(C)c2c1=O,-2,2,-2,-2,-2,·,·
CCOC(=O)c1ccc(NC(=O)Nc2cccc(C)n2)cc1,-2,2,-2,7,2,·,·
Cn1c(-c2ccccc2)cnc1NCc1ccccc1,13,0,-15,-16,0,·,·
COc1ccc(C(=O)NCCCn2ccnc2)cc1,17,2,4,3,0,·,·
CC1(C)Oc2ccc(C(=O)NC3CCCCC3)cc2N(CC#N)C1=O,46*,4,-2,8,0,1,7%
COCCCn1c(=O)/c(=C\c2ccccc2OC(F)F)s/c1=C(/C#N)C(=O)NCCOC,-6,12,-2,12,0,·,·
CCOc1ccc(NS(=O)(=O)c2ccc(C(=O)NCc3ccncc3)cc2)cc1,-1,12,-10,5,1,·,·
O=C(CN(Cc1ccccc1Cl)C(=O)c1csnn1)NCc1ccc2c(c1)OCO2,51*,-1,-7,-7,0,-11,4%
O=C1NC(Cc2c[nH]c3ccccc23)C(=O)N1Cc1cccc2ccccc12 (stereo unspecified),56*,1,-1,4,0,-4,1%
COc1ccc(N2CCN(C(=O)c3cnn(-c4ccc(F)cc4)c3-n3cccc3)CC2)cc1,0,0,-1,-11,-1,·,·
CC(=O)NS(=O)(=O)c1ccc(N=NN2CCCCCC2)cc1,-4,-1,5,0,0,·,·
O=C(O)c1cccc(CSc2nc(-c3ccc(Cl)cc3)cc(C(F)(F)F)n2)c1,42*,9,0,-37*,0,-10,?
CCSc1oc(-c2ccc(F)cc2)nc1S(=O)(=O)c1ccc(C)cc1,-1,21,1,7,1,·,·
O=C(NCc1ccc2c(c1)OCO2)c1ccc(CS(=O)(=O)Cc2cccc(Cl)c2)o1,-2,12,-7,-25,1,·,·
COC(=O)/C=C/c1ccc(-n2cncn2)cc1,-3,1,-3,-3,0,·,·
CCOC(=O)c1ccc(NC(=O)C2CCN(S(=O)(=O)Cc3ccccc3)CC2)cc1,4,1,1,9,0,·,·
